Reference: PubChem BioAssay (NCATS)
Several values for one entry are separate records, joined by “and”; a condition that tells them apart may be missing. Equal values may be shown once. Records with an inconclusive call do not appear. Activity calls are given as the source filed them. Unless noted, the rule behind the calls is not given here. Starred links: 1 amine or outer side, 2 acyl side, 3 side chain; linkers in the order of their positions; H or OH if unused. Positions of bridges follow the written chain, without caps; N, C: chain ends. Non-standard residues stand in square brackets, D forms with d. Residues, ends and D or L forms follow the SMILES beside them. Chains are numbered I, II in the order given. Actinocin(9to1) = Cc1c2oc3c(C)ccc(C(=O)[*:1])c3nc-2c(C(=O)[*:2])c(N)c1=O; NMeV = CN[CH](C(=O)O)C(C)C; Sar = CNCC(=O)O

Columns and labels:
[1] = qHTS profiling for inhibitors of Plasmodium falciparum (3D7) proliferation (AID 743322);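 note: infected erythrocytes exposed to compound for 72 h before lysis; 100% = DMSO vehicle wells and 0% = 0.29 µM artemisinin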; conditions: P. falciparum 3D7 proliferation; at 28.7 µM (top of the series)
Summary of the method: (§1)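 Erythrocytes infected with P. falciparum (0.3% parasitemia, 2.5% hematocrit) incubated with compounds 72 h at 37 C, 5% CO2. Lysis with saponin/Triton buffer containing SYBR Green I, overnight at room temperature in the dark; DNA fluorescence (485/535 nm) normalised to 0.29 uM artemisinin and DMSO.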

[2] = qHTS profiling for inhibitors of Plasmodium falciparum (DD2) proliferation (AID 743323); conditions: lower = more inhibition; at 28.7 µM (top of the series)
Summary of the method: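 Parasite proliferation measured via DNA-dye fluorescence, as uninfected erythrocytes lack DNA. Cultures at 0.3% parasitemia and 2.5% hematocrit incubated 72 h with compound; signal scaled between vehicle and 0.29 uM artemisinin wells.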

[3] = qHTS profiling for inhibitors of Plasmodium falciparum (HB3) proliferation (AID 743324; active = well fitted curve in the direction sought with a large enough effect; an effect the other way counts as inactive or inconclusive;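 note: 100% = DMSO vehicle wells and 0% = artemisinin-treated control wells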); conditions: Plasmodium falciparum HB3 blood-stage proliferation; at 28.7 µM (top of the series)
Summary of the method: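 P. falciparum HB3 grown in erythrocytes (0.3% parasitemia, 2.5% hematocrit final) with compound for 72 h at 37 C, 5% CO2. Parasite DNA detected by SYBR Green after saponin/triton lysis overnight; normalized to 0.29 uM artemisinin and DMSO.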

[4] = qHTS profiling of the MIPE4 collection as inhibitors of Plasmodium falciparum (3D7) proliferation (AID 743344);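 note: scaled between DMSO vehicle wells and 0.29 µM artemisinin as full inhibition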; conditions: P. falciparum 3D7 in erythrocytes, SYBR Green DNA fluorescence, 72 h; at 28.5 µM (top of the series) unless noted
Summary of the method: as §1

[5] = qHTS profiling of the MIPE4 collection as inhibitors of Plasmodium falciparum (DD2) proliferation (AID 743345); conditions: P. falciparum Dd2 in erythrocytes, SYBR Green DNA, 72 h; at 28.5 µM (top of the series) unless noted
Summary of the method: as §1

[6] = qHTS profiling of the MIPE4 collection as inhibitors of Plasmodium falciparum (DD2) proliferation (Rep 2) (AID 743346); conditions: P. falciparum Dd2 in erythrocytes, SYBR Green DNA, 72 h; at 28.5 µM (top of the series) unless noted
Summary of the method: as §1

[7] = qHTS profiling of the MIPE4 collection as inhibitors of Plasmodium falciparum (HB3) proliferation (AID 743347);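 note: plate controls were DMSO vehicle wells for no effect and artemisinin wells for full effect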; conditions: P. falciparum HB3 in erythrocytes, SYBR Green DNA, 72 h; at 28.5 µM (top of the series) unless noted
Summary of the method: as §1

[8] = High-throughput drug toxicity screening in the BPDCN cell line Gen2.2 (AID 1224824); conditions: Gen2.2 BPDCN cells; at 45.8 µM (top of the series) unless noted;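 note: cells exposed to compounds for 48 h before reading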
Summary of the method: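 Gen2.2, 500 cells/well, phenol red-free RPMI/10% FBS/Pen-Strep; 48 h cpd, 37 °C/5% CO2; CTG lum, 15 min RT. Norm: DMSO = 100%, bortezomib 9.2 uM final = 0%.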

[9] = High-throughput drug toxicity screening in the BPDCN cell line Cal-1 (AID 1224825); conditions: Cal-1 BPDCN cell viability, qHTS; at 45.8 µM (top of the series) unless noted
Summary of the method: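 Exponentially growing Cal-1 cells, 500 per well in phenol red-free RPMI with 10% FBS, were exposed to compounds for 48 h at 37 °C, 5% CO2. Viability was read by CellTiter-Glo luminescence and normalised to DMSO (100%) and 9.2 uM bortezomib (0%).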

[10] = qHTS assay for measurement of the activity of small molecule inhibitors on Zika virus induced Caspase-3 activity in human iPSC derived neural progenitor cells (hNPCs) (AID 1224857; active = well fitted curve in the direction sought with a large enough effect; an effect the other way counts as inactive or inconclusive; note: % of control where 0% means no effect; nearly all actives have a fitted effect of over 65% in size)
Summary of the method: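 Pretreat hNPCs with compound 1 h; infect ZIKV 2 FFU/cell; 6 h 37 C, 5% CO2; Caspase-Glo 3/7, 30 min RT; luminescence; normalize to no-virus and virus-only wells.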

[11] = qHTS assay for measurement of the activity of small molecule inhibitors on Zika virus induced Caspase-3 activity in human astrocytoma cells (AID 1224859; active = well fitted curve in the direction sought with a large enough effect; an effect the other way counts as inactive or inconclusive;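 note: plate controls were ZIKV-infected untreated cells for no effect and uninfected cells for full effect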)
Summary of the method: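 Human SNB-19 astrocytoma cells in RPMI 1640 with 10% FBS receive compound one hour ahead of Zika virus at 2 FFU/cell. After 6 h infection, caspase-3/7 activity is detected by Caspase-Glo luminescence.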

[12] = qHTS Screen of the MIPE 4.0 Collection Against Ewings Sarcoma (RDES) (AID 1259252; active = well fitted curve in the direction sought with a large enough effect; an effect the other way counts as inactive or inconclusive; note: nearly all actives have a fitted effect of over 35% in size; note: potency is the fitted concentration of half-maximal effect)
Summary of the method: (§2)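 Measured: ATP luminescence (CellTiter-Glo) 10 min after reagent addition, following 48 h drug treatment. Relative luciferase units converted to percent activity, with no-cell wells as full and DMSO wells as zero inhibition.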

[13] = qHTS Screen of the MIPE 4.0 Collection Against Ewings Sarcoma (TC71) (AID 1259253; active = well fitted curve in the direction sought with a large enough effect; an effect the other way counts as inactive or inconclusive; note: nearly all actives have a fitted effect of over 40% in size; note: potency is the fitted concentration of half-maximal effect)
Summary of the method: as §2

[14] = qHTS Screen of the MIPE 4.0 Collection Against Ewings Sarcoma (EW8) (AID 1259255; active = well fitted curve in the direction sought with a large enough effect; an effect the other way counts as inactive or inconclusive; note: nearly all actives have a fitted effect of over 35% in size; note: potency is the fitted concentration of half-maximal effect;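 for viability: 100% = DMSO-treated cells and 0% = medium-only wells without cells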)
Summary of the method: as §2

[15] = qHTS Assay for Identifying Gametocytocidal Compounds (AID 743244; active = well fitted curve in the direction sought with a large enough effect; an effect the other way counts as inactive or inconclusive;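 note: % is set by controls: 0 for no effect and ±100 for the full control effect; actives lower the fluorescent signal which means gametocytes are killed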); conditions: P. falciparum 3D7 stage III-V gametocytes, alamarBlue, 72 h; max response: stronger effect = lower value
Summary of the method: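 Compounds are pinned into medium, gametocytes (stage III–V, 3D7, 20,000 cells/well) added, and plates held 72 h at 37 °C in 5% CO2. AlamarBlue follows for 24 h before fluorescence reading.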

Row | Compound | remaining parasite growth % (stronger effect = lower value) [1] | activity, percent of control [2] | remaining proliferation (% of control), lower = more inhibition [3] | parasite growth, % of DMSO control [4] | parasite growth remaining, % of DMSO control (lower = more inhibition) [5] | parasite growth, % of control (lower = inhibition) [6] | growth, % of control [7] | cell viability, % of control (lower = more cytotoxic) [8] | viability (% of control) [9] | Potency [10] | Potency [11] | Potency [12] | Potency [13] | Potency [14] | max response [15]
1 | COc1cc(C)c(Sc2cnc(NC(=O)c3ccc(CNC(C)C(C)(C)C)cc3)s2)cc1C(=O)N1CCN(C(C)=O)CC1 (stereo not given) | 8.84% | 8.81% | 4.6% | 7.09% | 11% | 17.2% | 4.86% | 4.37% | 3.38% | inactive | inactive | 16.6 µM (active) | 14.8 µM (active) | 1.48 µM (active) | –
2 | NC(=NCCCCCCN=C(N)N=C(N)Nc1ccc(Cl)cc1)N=C(N)Nc1ccc(Cl)cc1 | – | – | – | 12.4% | 6.46% | 22% | 6.76% | 6.22% | 2.49% | inactive | inactive | 2.96 µM (active) | 4.18 µM (active) | 9.35 µM (active) | –
3 | COc1cc2c(cc1OC)[C@@H]1C(=O)c3ccc4c(c3O[C@@H]1CO2)C=CC(C)(C)O4 | 39.1% | 44.5% | 17.6% | 45.9% | 91.2% | – | 47.7% | 7.01% | 3.79% | inactive | inactive | 23.5 µM (active) | 23.5 µM (active) | 33.2 µM (active) | -5.53% (inactive)
4 | Cc1c2oc3c(C)ccc(C(=O)NC4C(=O)NC(C(C)C)C(=O)N5CCCC5C(=O)N(C)CC(=O)N(C)C(C(C)C)C(=O)OC4C)c3nc-2c(C(=O)NC2C(=O)NC(C(C)C)C(=O)N3CCCC3C(=O)N(C)CC(=O)N(C)C(C(C)C)C(=O)OC2C)c(N)c1=O (stereo not given) (I: TVP[Sar][NMeV] / II: TVP[Sar][NMeV]; ester I:1-I:C, II:1-II:C; linker I:N-II:N via Actinocin(9to1); configuration not given here) | -4% | -2.06% | -1.93% | 3.86% | – | 15.2% | 2.3% | 2.59% | 1.96% | inactive | inactive | inactive | inactive | inactive | –
5 | O=C(O)C(=O)Nc1cccc(C2=NN=N[N]2)c1 | – | – | – | – | – | – | – | 222% | 113% | inactive | inactive | inactive | inactive | inactive | –
6 | CC(=O)SCC(Cc1ccccc1)C(=O)NCC(=O)OCc1ccccc1 (stereo not given) | – | – | – | 43.2% | 97.5% | 60.4% | 65.1% | 5.18% | 4.75% | inactive | inactive | 0.59 µM (active) | 0.833 µM (active) | 1.05 µM (active) | –
7 | O=[N+]([O-])c1cn2c(n1)OC[C@@H](OCc1ccc(OC(F)(F)F)cc1)C2 | – | – | – | 94.2% and 79.4% | 99.7% and 101% | 155% and 70.1% | 98.1% and 86.3% | 110% | 105% | inactive | inactive | 3.32 µM (active) | 3.72 µM (active) | 9.35 µM (active) | –
8 | CC(C)(C)c1nc2c3cc[nH]c(=O)c3c3cc(F)ccc3c2[nH]1 | – | – | – | 59.4% | 94.4% | 62% | 58.6% | 20.2% | 26.4% | inactive | inactive | 4.18 µM (active) | 5.9 µM (active) | 4.69 µM (active) | –
9 | CS[C@H]1SC[C@@H]2C(=O)N(C)[C@H](C(C)C)C(=O)OC[C@H](NC(=O)c3cnc4ccccc4n3)C(=O)N[C@H](C)C(=O)N(C)[C@@H]1C(=O)N(C)[C@H](C(C)C)C(=O)OC[C@H](NC(=O)c1cnc3ccccc3n1)C(=O)N[C@H](C)C(=O)N2C | – | – | – | 7.68% | 5.94% | 7.64% | 10.7% | 3.67% | 5.19% | inactive | inactive | 0.0019 µM (active) | 0.0026 µM (active) | 0.0019 µM (active) | –
10 | CC(=O)[C@]1(O)Cc2c(O)c3c(c(O)c2[C@@H](O[C@H]2C[C@H](N)[C@@H](O)[C@H](C)O2)C1)C(=O)c1ccccc1C3=O | – | – | – | 27.7% | 46.3% | 49% | 11.5% | 6.08% | 4.63% | inactive | inactive | 0.059 µM (active) | 0.0372 µM (active) | 0.0187 µM (active) | –
11 | CC(C)(O)CC[C@@H](O)[C@](C)(O)[C@H]1CC[C@@]2(O)C3=CC(=O)[C@@H]4C[C@@H](O)[C@@H](O)C[C@]4(C)[C@@H]3CC[C@]12C | – | – | – | 385% | 110% | 122% | 674% | 104% | 104% | inactive | inactive | inactive | inactive | inactive | –
12 | COC1=C2C[C@@H](C)C[C@H](OC)[C@@H](O)[C@@H](C)C=C(C)[C@H](OC(N)=O)[C@@H](OC)C=CC=C(C)C(=O)NC(=CC1=O)C2=O | – | – | – | 5.43% | 5.64% | 11.9% | 3.98% | 3.44% | 4.06% | inactive | inactive | 0.59 µM (active) | 0.59 µM (active) | 0.372 µM (active) | –
13 | O=C(NNC(=O)c1ccc(CNS(=O)(=O)c2ccc(F)c(Cl)c2)cc1)c1ccccc1 | – | – | – | 371% | 87.9% | 100% | 588% | 143% | 116% | inactive | inactive | inactive | inactive | inactive | –
14 | c1ccc(CNc2nc(NCc3ccccc3)c3ccccc3n2)cc1 | – | – | – | 5.75% | 7.99% | 10.1% | 8.52% | 6.1% | 2.67% | inactive | inactive | 20.9 µM (active) | 26.4 µM (active) | 20.9 µM (active) | –
15 | CCN(CC)Cc1ccc2cc(COC(=O)Nc3ccc(C(=O)NO)cc3)ccc2c1 | – | – | – | 4.38% | 6.93% | 6.48% | 7.88% | 8.65% | 4.07% | inactive | inactive | 0.743 µM (active) | 0.662 µM (active) | 0.526 µM (active) | –
16 | N#CC(=C(N)Sc1ccc(N)cc1)c1ccccc1C(F)(F)F | – | – | – | 24.4% | 69.5% | 33.9% | 7.78% | 7.44% | 57.2% | inactive | inactive | 5.9 µM (active) | 10.5 µM (active) | 3.32 µM (active) | –
